# In PubChem BioAssay (NCATS):
# Inconclusive results are not listed. A call without a number means that no potency is given here. Calls of active or inactive are those of the source. The call rests on the fitted dose curve.
# Molecular target: Nucleoprotein (Lymphocytic choriomeningitis virus (strain Armstrong)) (UniProt P09992)
# Experiment: qHTS for Inhibitors of the Functional Ribonucleoprotein Complex (vRNP) of Lymphocytic Choriomeningitis Arenaviruses (LCMV): LCMV Primary Screen - GLuc reporter signal (AID 1347086); further: nearly all actives have a fitted effect of over 70% in size
# Conditions: LCMV minigenome vRNP cell assay, Gaussia luciferase reporter; series mostly up to 57.5 µM
# Potency means the concentration at half of the fitted maximal effect.
# Nucleoprotein (Lymphocytic choriomeningitis virus (strain Armstrong)), sequence (P09992 whole entry, looked up): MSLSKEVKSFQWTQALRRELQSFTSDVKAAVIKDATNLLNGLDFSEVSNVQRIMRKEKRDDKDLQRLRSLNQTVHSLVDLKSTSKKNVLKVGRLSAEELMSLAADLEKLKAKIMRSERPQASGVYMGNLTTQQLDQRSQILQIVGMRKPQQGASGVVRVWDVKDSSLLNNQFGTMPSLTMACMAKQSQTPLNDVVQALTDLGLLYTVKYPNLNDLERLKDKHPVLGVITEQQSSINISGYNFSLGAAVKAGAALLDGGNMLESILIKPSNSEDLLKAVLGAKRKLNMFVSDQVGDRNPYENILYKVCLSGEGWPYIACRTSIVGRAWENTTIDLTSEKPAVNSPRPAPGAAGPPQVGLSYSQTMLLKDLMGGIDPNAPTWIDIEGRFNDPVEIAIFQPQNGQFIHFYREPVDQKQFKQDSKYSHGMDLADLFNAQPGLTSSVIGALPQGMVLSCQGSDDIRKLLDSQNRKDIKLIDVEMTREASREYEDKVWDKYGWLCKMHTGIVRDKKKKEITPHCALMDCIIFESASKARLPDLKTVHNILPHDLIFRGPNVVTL
row,Structure (SMILES),Potency
1,CC(C)OC(=O)c1ccccc1,inactive
2,CC1(C)OC2CC3C4CC(F)C5=CC(=O)C=CC5(C)C4C(O)CC3(C)[C@]2(C(=O)CO)O1 (stereo not given in full),inactive
3,O=C1NC2C(=CC(O)C(O)C2O)c2cc3c(c(O)c21)OCO3 (stereo not given),inactive
4,Cc1cccc2c3c(ccc12)C1=C(C(=O)C3=O)[C@@H](C)CO1,inactive
5,NC(=O)c1ncn([C@@H]2O[C@H](CO)[C@@H](O)[C@@H]2O)c1N,inactive
6,O=C(O)c1ccco1,inactive
7,CC(C)(O)C1CC[C@@]2(C)C3CCC4[C@@]5(C)CCCC(C)(C)C5C(O)C[C@]4(C)[C@]3(C)CC[C@@H]12 (stereo not given in full),inactive
8,Nc1nc(N)c2[nH]cnc2n1,inactive
9,O=C(Nc1ccc(Br)cc1)C(c1ccccc1)c1ccccc1,inactive
10,CN1CC(=O)N2C(Cc3c([nH]c4ccccc34)[C@H]2c2ccc3c(c2)OCO3)C1=O (stereo not given in full),inactive
11,CO[C@H]1C=CO[C@@]2(C)Oc3c(C)c(O)c4c(O)c(c5c(c4c3C2=O)NC2(CCN(CC(C)C)CC2)N=5)=NC(=O)C(C)=CC=C[C@H](C)[C@H](O)[C@@H](C)[C@@H](O)[C@@H](C)[C@H](OC(C)=O)[C@H]1C,inactive
12,CNc1ncnc2c1ncn2[C@@H]1O[C@H](CO)C(O)[C@H]1O (stereo not given in full),inactive
13,CC12CCC(=O)C=C1C(O)CC1C2CCC2(C)C1CCC2(O)C(=O)CO (stereo not given),inactive
14,COc1c2ccoc2nc2c(OC)c(OCC(OC(C)=O)C(C)(C)O)ccc12 (stereo not given),inactive
15,C/C=C(\C)C(=O)OC(C)(C)[C@H]1Cc2cc3ccc(=O)oc3cc2O1,inactive
16,CC(C)(OC1OC(CO)C(O)C(O)C1O)[C@H]1Oc2ccc3ccc(=O)oc3c2[C@H]1O (stereo not given in full),inactive
17,Nc1nc2c(ncn2[C@@H]2O[C@H](COP(=O)(O)OP(=O)(O)OP(=O)(O)O)[C@@H](O)C2O)c(=O)[nH]1 (stereo not given in full),inactive
18,OC[C@H]1O[C@@H](O[C@@H]2OC=C[C@H]3[C@H](O)[C@@H]4O[C@]4(CO)[C@@H]23)[C@H](O)[C@@H](O)[C@@H]1O,inactive
19,COc1c(OC)c(O)c2c(=O)cc(-c3c(O)cccc3O)oc2c1OC,inactive
20,CC(C)(O)c1cc2nc(-c3cnc(N)nc3)nc(N3CCOCC3)c2s1,611 nM (active)

row,Structure (SMILES),Potency
1,CC1(C)C2=CCCC(C)(C)[C@]23CC[C@H]1C3,inactive
2,COc1ccc2c(=O)c(-c3ccccc3)c(C)oc2c1,inactive
3,COc1ccc([C@@H]2CC(=O)c3c(O)cc(O[C@@H]4OC(CO[C@@H]5OC(C)[C@H](O)[C@@H](O)[C@H]5O)[C@@H](O)[C@H](O)[C@H]4O)cc3O2)cc1O (stereo not given in full),inactive
4,COc1cc2c(c(OC)c1OC)-c1c(cc3c(c1OC)OCO3)CC(C)C(C)C2 (stereo not given),inactive
5,O=C(CNC(=O)c1ccccc1)c1ccccc1,inactive
6,COc1ccc([C@@H]2CC(=O)c3c(O)cc(O[C@@H]4O[C@H](CO)[C@@H](O)[C@H](O)[C@H]4O[C@@H]4O[C@@H](C)[C@H](O)[C@@H](O)[C@H]4O)cc3O2)cc1,inactive
7,CC1NC(C(=O)O)Cc2c1[nH]c1ccccc21 (stereo not given),inactive
8,C=C[C@@]1(C)CC(=O)[C@]2(O)[C@@]3(C)[C@@H](O)CCC(C)(C)[C@@H]3[C@H](OC(C)=O)[C@H](O)[C@@]2(C)O1,inactive
9,COc1ccc(CC(C)N)cc1 (stereo not given),inactive
10,O=c1c2ccccc2nc2n1CCC2,inactive
11,C=C1C(=O)OC2C1C(OC(=O)C(C)=CC)CC(=C)C1C(O)C3OC3(C)C21O (stereo not given),inactive
12,COC(C)(C)[C@@H](O)COc1c2ccoc2cc2oc(=O)ccc12,inactive
13,Cc1csc(NC(=O)c2sc3nc4c(c(C(F)(F)F)c3c2N)CCC4)n1,inactive
14,O=C(OCCc1ccccc1)c1ccccc1,inactive
15,COc1cccc2c(=O)c3ccoc3n(C)c12,inactive
16,COc1ccc([C@@H](OC)[C@@]2(Cc3ccc(O)cc3)N=C(N)N(C)C2=O)cc1,inactive
17,C[C@@H]1C[C@@H]2OC(=O)[C@]3(C)[C@H]2[C@@H](OC3(C)O)[C@]2(C)C(=O)C=C[C@H]12 (stereo not given in full),inactive
18,COc1ccc(C(=O)/C=C/c2ccc(O)cc2)c(O)c1CC=C(C)C,inactive
19,CCCCN(CCCC)CC(O)c1cc(Cl)cc2c1-c1ccc(Cl)cc1C2=Cc1ccc(Cl)cc1 (stereo not given),inactive
20,CCCCCCCCCC(=O)OCC,inactive
